From PubChem BioAssay AID1159580 (chemical genetic matrix, 2015)
Several values for one entry are separate records, joined by “and”; a condition that tells them apart may be missing. Equal entries are not always repeated. Out of some 5,500 compounds screened, about 2,000 (36%) were called active. Roughly 18% stayed inconclusive and do not appear here. Cut-off read from the data, not from the text of the source: active = normalized growth mostly below about 0.91 (no sharp cut-off); inconclusive = no clear call, values can overlap the other calls; inactive = mostly above about 0.92. Some of the results follow.

Assay: chemical genetic growth profiling, strain panel (AID 1159580);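 note: tested at 20 µM; growth read once vehicle control cultures reached saturation at 30 °C; 1 = growth at the plate median or of vehicle wells; lower values mean less growth of the strain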
Conditions: growth OD
[1] = S. cerevisiae deletion strains, locus YAL013W, strain DEP1, stronger effect = lower value
[2] = S. cerevisiae deletion strains, locus YBR229C, strain ROT2, stronger effect = lower value
[3] = S. cerevisiae deletion strains, locus YDL101C, strain DUN1, stronger effect = lower value
[4] = S. cerevisiae deletion strains, locus YDR150W, strain NUM1, stronger effect = lower value
[5] = S. cerevisiae deletion strains, locus YEL061C, strain CIN8, stronger effect = lower value
[6] = S. cerevisiae deletion strains, locus YGR078C, strain PAC10, stronger effect = lower value
[7] = S. cerevisiae deletion strains, locus YGR229C, strain SMI1, stronger effect = lower value
[8] = S. cerevisiae deletion strains, locus YHR030C, strain SLT2, stronger effect = lower value
[9] = S. cerevisiae deletion strains, locus YJR043C, strain POL32, stronger effect = lower value
[10] = S. cerevisiae deletion strains, locus YJR075W, strain HOC1, stronger effect = lower value
[11] = S. cerevisiae deletion strains, locus YKL190W, strain CNB1, stronger effect = lower value
[12] = S. cerevisiae deletion strains, locus YLR039C, strain RIC1, stronger effect = lower value
[13] = S. cerevisiae deletion strains, locus YLR262C, strain YPT6, stronger effect = lower value
[14] = S. cerevisiae deletion strains, locus YMR263W, strain SAP30, stronger effect = lower value
[15] = S. cerevisiae deletion strains, locus YNL153C, strain GIM3, stronger effect = lower value
[16] = S. cerevisiae deletion strains, locus YNL322C, strain KRE1, stronger effect = lower value
[17] = S. cerevisiae deletion strains, locus YPL055C, strain LGE1, stronger effect = lower value
[18] = S. cerevisiae deletion strains, locus YPL241C, strain CIN2, stronger effect = lower value

Measured: normalized growth

CNCCc1ccccn1
inactive: [1] 1.01 | S. cerevisiae deletion strains, locus YBR021W, strain FUR4, stronger effect = lower value 1.02 | [2] 1.01 | S. cerevisiae deletion strains, locus YCL029C, strain bik1, stronger effect = lower value 1.04 | S. cerevisiae deletion strains, locus YDL035C, strain GPR1, stronger effect = lower value 0.992 | S. cerevisiae deletion strains, locus YDL074C, strain BRE1, stronger effect = lower value 1.03 | [3] 1.01 | S. cerevisiae deletion strains, locus YDL134C, strain PPH21, stronger effect = lower value 1.01 | S. cerevisiae deletion strains, locus YDL185W, strain tfp1, stronger effect = lower value 1.02 | S. cerevisiae deletion strains, locus YDL192W, strain arf1, stronger effect = lower value 1.02 | S. cerevisiae deletion strains, locus YDR101C, strain arx1, stronger effect = lower value 1.01 | [4] 1.01 | S. cerevisiae deletion strains, locus YDR162C, strain NBP2, stronger effect = lower value 1.01 | S. cerevisiae deletion strains, locus YDR318W, strain mcm21, stronger effect = lower value 1.02 | S. cerevisiae deletion strains, locus YDR388W, stronger effect = lower value 1.01 | S. cerevisiae deletion strains, locus YDR502C, strain sam2, stronger effect = lower value 1.01 | [5] 1.01 | S. cerevisiae deletion strains, locus YER110C, stronger effect = lower value 1.02 | S. cerevisiae deletion strains, locus YER155C, strain BEM2, stronger effect = lower value 1 | S. cerevisiae deletion strains, locus YER167W, strain BCK2, stronger effect = lower value 1.01 | S. cerevisiae deletion strains, locus YGL078C, strain dbp3, stronger effect = lower value 1.01 | S. cerevisiae deletion strains, locus YGL086W, strain mad1, stronger effect = lower value 1 | S. cerevisiae deletion strains, locus YGL248W, strain PDE1, stronger effect = lower value 1 | [6] 1.03 | S. cerevisiae deletion strains, locus YGR135W, strain pre9, stronger effect = lower value 1.01 | [7] 1.02 | S. cerevisiae deletion strains, locus YGR252W, strain gcn5, stronger effect = lower value 0.958 | [8] 1.01 and 1.04 | S. cerevisiae deletion strains, locus YHR079C, strain IRE1 (second series), stronger effect = lower value 1.02 | S. cerevisiae deletion strains, locus YHR079C, strain IRE1, stronger effect = lower value 1.04 | S. cerevisiae deletion strains, locus YHR094C, strain hxt1, stronger effect = lower value 1.01 | S. cerevisiae deletion strains, locus YHR129C, strain ARP1, stronger effect = lower value 0.996 | S. cerevisiae deletion strains, locus YHR200W, strain rpn10, stronger effect = lower value 1.01 | S. cerevisiae deletion strains, locus YIL066C, strain RNR3, stronger effect = lower value 1.02 | S. cerevisiae deletion strains, locus YIL073C, strain SPO22, stronger effect = lower value 1.06 | S. cerevisiae deletion strains, locus YIL125W, strain kgd1, stronger effect = lower value 1 | S. cerevisiae deletion strains, locus YIR030C, strain dcg1, stronger effect = lower value 1.01 | S. cerevisiae deletion strains, locus YJL095W, strain BCK1, stronger effect = lower value 1.04 and 1.03 | S. cerevisiae deletion strains, locus YJL134W, strain LCB3, stronger effect = lower value 1 | S. cerevisiae deletion strains, locus YJL168C, strain set2, stronger effect = lower value 1.01 | S. cerevisiae deletion strains, locus YJL187C, strain SWE1 (second series), stronger effect = lower value 1.02 | [9] 1.02 | S. cerevisiae deletion strains, locus YJR066W, strain TOR1, stronger effect = lower value 0.978 | [10] 1.02 | S. cerevisiae deletion strains, locus YKL009W, strain mrt4, stronger effect = lower value 1.07 | S. cerevisiae deletion strains, locus YKL068W, stronger effect = lower value 1.01 | S. cerevisiae deletion strains, locus YKL085W, strain MDH1 (second series), stronger effect = lower value 1.01 | S. cerevisiae deletion strains, locus YKL085W, strain MDH1, stronger effect = lower value 1.01 | [11] 1.01 | S. cerevisiae deletion strains, locus YKR001C, strain vps1, stronger effect = lower value 1.01 | [12] 1.02 | S. cerevisiae deletion strains, locus YLR058C, strain SHM2, stronger effect = lower value 1.01 | S. cerevisiae deletion strains, locus YLR102C, strain apc9, stronger effect = lower value 1.02 | S. cerevisiae deletion strains, locus YLR113W, strain HOG1, stronger effect = lower value 1.03 | [13] 1.02 | S. cerevisiae deletion strains, locus YLR268W, strain sec22, stronger effect = lower value 1.04 | S. cerevisiae deletion strains, locus YLR330W, strain CHS5, stronger effect = lower value 1.01 | S. cerevisiae deletion strains, locus YLR342W, strain FKS1 (second series), stronger effect = lower value 1.02 | S. cerevisiae deletion strains, locus YLR371W, strain rom2, stronger effect = lower value 1.02 | S. cerevisiae deletion strains, locus YLR418C, strain cdc73, stronger effect = lower value 1.03 | S. cerevisiae deletion strains, locus YML016C, strain PPZ1, stronger effect = lower value 1 | S. cerevisiae deletion strains, locus YML032C, strain rad52, stronger effect = lower value 1.03 | S. cerevisiae deletion strains, locus YML124C, strain tub3, stronger effect = lower value 1.01 | S. cerevisiae deletion strains, locus YMR078C, strain ctf18, stronger effect = lower value 1.02 | S. cerevisiae deletion strains, locus YMR223W, strain ubp8, stronger effect = lower value 1.01 | [14] 1.03 | S. cerevisiae deletion strains, locus YMR307W, strain GAS1, stronger effect = lower value 0.966 | S. cerevisiae deletion strains, locus YNL067W, strain RPL9B, stronger effect = lower value 1.02 | S. cerevisiae deletion strains, locus YNL128W, strain TEP1, stronger effect = lower value 1.01 | [15] 1.01 | S. cerevisiae deletion strains, locus YNL183C, strain NPR1, stronger effect = lower value 0.978 | S. cerevisiae deletion strains, locus YNL233W, strain BNI4, stronger effect = lower value 1.01 | S. cerevisiae deletion strains, locus YNL250W, strain rad50, stronger effect = lower value 1.03 | S. cerevisiae deletion strains, locus YNL271C, strain bni1, stronger effect = lower value 1.02 | S. cerevisiae deletion strains, locus YNL298W, strain CLA4, stronger effect = lower value 1.01 | S. cerevisiae deletion strains, locus YNL307C, strain MCK1, stronger effect = lower value 1.02 | [16] 1.01 | S. cerevisiae deletion strains, locus YNR052C, strain pop2, stronger effect = lower value 1.01 | S. cerevisiae deletion strains, locus YOL006C, strain TOP1, stronger effect = lower value 1.08 | S. cerevisiae deletion strains, locus YOL012C, strain htz1 0.922 | S. cerevisiae deletion strains, locus YOL147C, strain pex11, stronger effect = lower value 1.01 | S. cerevisiae deletion strains, locus YOR061W, strain CKA2, stronger effect = lower value 1.01 | S. cerevisiae deletion strains, locus YOR069W, strain VPS5, stronger effect = lower value 1.01 | S. cerevisiae deletion strains, locus YOR136W, strain idh2, stronger effect = lower value 1.01 | S. cerevisiae deletion strains, locus YOR144C, strain elg1, stronger effect = lower value 1.01 | S. cerevisiae deletion strains, locus YOR184W, strain ser1, stronger effect = lower value 1.02 | S. cerevisiae deletion strains, locus YOR231W, strain MKK1, stronger effect = lower value 1.02 | S. cerevisiae deletion strains, locus YOR316C, strain cot1, stronger effect = lower value 1.01 | [17] 1.04 | [18] 1.01 | S. cerevisiae deletion strains, locus YPL256C, strain CLN2, stronger effect = lower value 1.04 | S. cerevisiae deletion strains, locus YPR119W, strain clb2, stronger effect = lower value 1.01 | S. cerevisiae deletion strains, locus YPR141C, strain kar3, stronger effect = lower value 1.02 | S. cerevisiae deletion strains, locus YPR163C, strain tif3, stronger effect = lower value 1.02 | S. cerevisiae deletion strains, locus YPR167C, strain met16, stronger effect = lower value 1.01 | S. cerevisiae deletion strains, strain wtn01, stronger effect = lower value 1.01 | S. cerevisiae strains, strain wild type, stronger effect = lower value 1.01

Cc1ccc(C)c(NC(=S)N(CCc2ccccc2)CCc2ccccn2)c1
inactive: [1] 0.989 | [2] 0.983 | S. cerevisiae deletion strains, locus YCL061C, strain MRC1, stronger effect = lower value 1 | [3] 1.04 | [4] 0.99 | [5] 0.953 | [6] 0.996 | [7] 0.974 | [8] 0.978 | S. cerevisiae deletion strains, locus YHR087W, strain rtc3, stronger effect = lower value 0.958 | S. cerevisiae deletion strains, locus YJL187C, strain SWE1, stronger effect = lower value 0.989 | [9] 1.01 | [10] 0.999 | [11] 0.964 | S. cerevisiae deletion strains, locus YLR058C, strain SHM2 (second series), stronger effect = lower value 0.98 | S. cerevisiae deletion strains, locus YLR085C, strain ARP6, stronger effect = lower value 0.928 | [13] 0.853 | S. cerevisiae deletion strains, locus YML094W, strain GIM5, stronger effect = lower value 0.95 | S. cerevisiae deletion strains, locus YMR219W, strain ESC1, stronger effect = lower value 0.996 | [14] 0.985 | [15] 1.01 | S. cerevisiae deletion strains, locus YNL298W, strain CLA4 (second series), stronger effect = lower value 0.984 | [16] 0.974 | S. cerevisiae deletion strains, locus YNR030W, strain Alg12, stronger effect = lower value 0.988 | [17] 0.946 | [18] 1.03 | S. cerevisiae deletion strains, locus YPR135W, strain CTF4, stronger effect = lower value 0.942
active: [12] 0.606
